Data published in PubChem BioAssay (NCI).
Compounds without any hit were thinned out: in the full panel of roughly 83,000, 20% have a hit.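 Activity criterion: percent growth below 10, measured after cells in 96-well plates were exposed to a single compound concentration for 48 hours.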 Active and inactive are the calls of the source.

Columns and labels:
Assay in all cases: NCI-60 one-dose screen, 48 h (100 = growth as untreated, 0 = no growth, -100 = all killed)
Details in all cases: 10 µM unless noted
[1] = system: SR leukemia
[2] = system: RPMI-8226 leukemia
[3] = system: OVCAR-8 ovarian
[4] = system: OVCAR-5 ovarian
[5] = system: OVCAR-4 ovarian
[6] = system: SK-OV-3 ovarian
[7] = system: IGROV1 ovarian
[8] = system: OVCAR-3 ovarian
[9] = system: HS 578T breast
[10] = system: NCI/ADR-RES ovarian
[11] = system: T-47D breast
[12] = system: BT-549 breast
[13] = system: MDA-MB-435 melanoma
[14] = system: SW-620 colon
[15] = system: MCF7 breast
[16] = system: HCT-116 colon
[17] = system: HCC-2998 colon
[18] = system: KM12 colon

Measured: growth

CCN1CC(=O)N(/N=C2\C(=O)Nc3ccccc32)C1=S
inactive: [1] 83.1% | [2] 96% | [3] 95.4% | [4] 97.2% | [5] 97.2% | [6] 78.4% | [7] 55.3% | [8] 98.1% | [9] 83% | [10] 103% | [11] 73.6% | [12] 88.5% | [13] 98.2% | [14] 87% | [15] 84.1% | [16] 94.9% | [17] 99.4% | [18] 94.7%

CN1CCN(Cc2ccc(NC(=O)c3cncc(C#Cc4cnc(N)c5ccccc45)c3)cc2C(F)(F)F)CC1
inactive: [12] 25.9%
active: [1] 1.53% | [2] -42.8% | [3] -82.5% | [4] -83.7% | [5] -32.7% | [6] -78.5% | [7] -69.8% | [8] -87.6% | [9] -41.5% | [10] -65.7% | [11] -60.6% | [13] -88.7% | [14] -73.4% | [15] -76.8% | [16] -60.9% | [17] -92.3% | [18] -86.6%

COc1cc2c(c(OC)c1OC)C(=O)CC(c1cccc(NC(=O)c3ccc(Br)cc3)c1)O2 (stereo not drawn)
active: [1] 3.88% | [2] -4.85% | [10] 8.47% | [13] -18.3%
inactive: [3] 14.1% | [4] 95.4% | [5] 53.9% | [6] 74.7% | [7] 45.9% | [8] 46.5% | [9] 71% | [11] 10% | [12] 15.7% | [14] 25.4% | [15] 23.4% | [16] 23.4% | [17] 72.7% | [18] 31.6%

Cc1ccc(CNc2ccc(Cl)cc2NCc2ccc(C)c(O)c2)cc1O
inactive: [2] 16% | [3] 23.6% | [4] 73.6% | [5] 27.8% | [6] 54.7% | [7] 24.2% | [8] 10.9% | [9] 42.7% | [10] 15.4% | [11] 11.3% | [12] 39.9% | [13] 30.9% | [14] 25.9% | [16] 24.4% | [17] 22.7%
active: [1] -33% | [15] 9.21% | [18] -1.46%

N#Cc1nn(-c2cc(=O)[nH]c3ccc(Cl)cc23)c(N)c1C#N
inactive: [3] 95.8% | [4] 105% | [5] 91.5% | [6] 74.6% | [7] 102% | [8] 108% | [9] 103% | [10] 98.5% | [11] 67.2% | [12] 87.9% | [13] 125% | [14] 91.1% | [15] 100% | [16] 84.4% | [17] 92.7% | [18] 106%
active: [1] 0.706% | [2] -24.6%

O=C(Nn1c2c(sc1=NCc1ccccc1)C(=O)c1ccccc1C2=O)c1cc2ccc1CCc1ccc(cc1)CC2
active: [13] -85.5%
inactive: [1] 48.3% | [2] 59% | [3] 46.3% | [4] 118% | [5] 47.7% | [6] 72.9% | [7] 53% | [8] 51.1% | [9] 72.2% | [10] 64.3% | [11] 35.1% | [12] 77.3% | [14] 77.5% | [15] 40% | [16] 55.9% | [17] 101% | [18] 74.8%

O=C1c2c(c3c4ccccc4[nH]c3c3ccc4ccccc4c23)C(=O)N1CCN1CCCCC1
active: [1] 2.17% | [2] 9.02% | [17] -0.0363%
inactive: [3] 25.6% | [4] 74.8% | [5] 64.8% | [6] 53.7% | [7] 52.8% | [8] 51.1% | [9] 90.2% | [10] 40.9% | [11] 13.6% | [12] 78.9% | [13] 67.2% | [14] 30.5% | [15] 17.1% | [16] 23.1% | [18] 48%

CCCCCC(=O)OCC(=O)O[C@@H]1C[C@]2(C(C)C)O[C@@]1(C)[C@@H]1CC[C@@H](C)[C@H]1[C@@H]2OC(=O)/C=C/c1ccccc1
active: [9] -15.5%
inactive: [1] 76.3% | [2] 66.8% | [3] 19.9% | [4] 112% | [5] 75.7% | [6] 87.9% | [7] 86.7% | [8] 52.9% | [10] 21.7% | [11] 21.4% | [12] 12.6% | [13] 99.4% | [14] 48.9% | [15] 26.8% | [16] 74% | [17] 88.5% | [18] 85%

O=C(Cn1c(-c2ccc([N+](=O)[O-])cc2)nc2ccccc21)NNC(=O)c1cccnc1
inactive: [1] 75.9% | [2] 77.6% | [3] 85.1% | [4] 101% | [5] 96.5% | [6] 102% | [7] 63.3% | [8] 97.3% | [9] 101% | [10] 87.9% | [11] 71.2% | [12] 97% | [13] 86.2% | [14] 103% | [15] 25.9% | [16] 82.1% | [17] 98.5% | [18] 87.2%

Cc1ccc(Cc2cnc(NC(=O)c3cc(Br)cs3)s2)cc1
inactive: [1] 18.2% | [2] 53.2% | [3] 82.7% | [4] 94.2% | [5] 77.3% | [6] 64.9% | [7] 49.6% | [8] 61.9% | [9] 73.2% | [10] 33.5% | [11] 44.4% | [12] 37.1% | [14] 42% | [15] 30.3% | [16] 32.9% | [17] 82.9% | [18] 47.3%
active: [13] -16.5%

Cn1cc(-c2nc(-c3c[nH]c4ccncc34)cs2)c2ccccc21
inactive: [3] 49.4% | [4] 71.8% | [5] 52.1% | [6] 77.3% | [7] 67.3% | [8] 85.8% | [9] 90.1% | [10] 86.4% | [11] 12.4% | [12] 84.4% | [18] 18.7%
active: [1] -9.5% | [2] -29% | [13] -89.9% | [14] -47% | [15] 4.55% | [16] -63.4% | [17] -52.3%

O=C(Nc1ncc(Cc2ccc(Cl)c(C(F)(F)F)c2)s1)c1ccc2nnsc2c1
inactive: [1] 57% | [2] 40.8% | [3] 54.8% | [4] 55.8% | [5] 50.7% | [6] 62.5% | [7] 67.9% | [8] 58.5% | [9] 84% | [10] 40.9% | [11] 24.8% | [12] 65.5% | [13] 22.6% | [14] 44.3% | [15] 20.4% | [16] 45% | [17] 10.6% | [18] 37.8%

COC(=O)c1cc(-c2ccc(OC)cc2)[nH]c1N/N=C/c1c(Cl)cccc1Cl
active: [1] -16.4% | [8] -72.4% | [9] 0.353% | [12] -9.36% | [13] -54.7% | [14] 9.62% | [15] 1.03% | [16] -64.5% | [18] 2.76%
inactive: [2] 10.9% | [3] 14.5% | [4] 44.3% | [5] 40.6% | [6] 18.8% | [7] 29% | [10] 20% | [11] 45.5% | [17] 67.4%

C/C(=N/O)c1ccc(F)cc1
inactive: [1] 68% | [2] 85.5% | [3] 86.5% | [4] 80.1% | [5] 95.3% | [6] 85.2% | [7] 84.5% | [8] 132% | [9] 95.6% | [10] 77.7% | [11] 91.4% | [12] 88.2% | [13] 112% | [14] 48.6% | [15] 54.3% | [16] 51.9% | [17] 130% | [18] 106%

Cc1cc(=O)[nH]c2c(C#N)cnn12
inactive: [1] 112% | [2] 101% | [3] 98.7% | [4] 97.7% | [5] 111% | [6] 106% | [7] 97.2% | [8] 101% | [9] 92.6% | [10] 102% | [11] 99.6% | [12] 107% | [13] 104% | [14] 92.4% | [15] 93.2% | [16] 98.5% | [17] 101% | [18] 107%

COc1ccc(C/C(C)=C(/c2ccc(OCCN3CCCCC3)cc2)c2ccc(OC(=O)NCc3ccccc3)cc2)cc1
active: [1] -58% | [2] -62.3% | [3] -83.5% | [4] -78.6% | [5] -91.4% | [6] -93.7% | [7] -71.1% | [8] -89.2% | [9] -57.6% | [10] -75.7% | [11] -82.3% | [12] -76.4% | [13] -95.4% | [14] -83.5% | [15] -84.6% | [16] -90.3% | [17] -92.5% | [18] -81.2%
